Potency and outcome data for 10 compounds are collected here from PubChem BioAssay (Tox21).

Molecules are shown by their SMILES. Where “and” joins values, the source holds several entries; their conditions need not be identical. Equal entries are not always repeated. Inconclusive results are not listed. Calls of active or inactive are those of the source. Unless noted, the call rests on the fitted dose curve; in most records, active means well fitted curve in the direction sought with a large enough effect in the repeat runs; inconclusive means weak or mixed curves; inactive means no such curve, though single readings can be large; an effect the other way counts as inactive or inconclusive.

Test [1] is described as follows: qHTS assay for small molecules that induce genotoxicity in human embryonic kidney cells expressing luciferase-tagged ATAD5 (AID 651632). Further: nearly all actives have a fitted effect of over 15% in size. Further: potency means the concentration at half of the fitted maximal effect. The method, boiled down: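 HEK293T cells carrying a luciferase reporter tagged to ATAD5 were exposed to compound or DMSO vehicle for 16 hr at 37C, 5% CO2. Amplite was added, and after 30 min at room temperature luciferase activity was read as a marker of ATAD5 induction.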
In general terms: Quantitative high-throughput screening tests each substance at several concentrations.

Test [2] can be described thus: qHTS assay for small molecules that induce genotoxicity in human embryonic kidney cells expressing luciferase-tagged ATAD5 - cell viability (AID 651634; calls by dose curve; further: nearly all actives have a fitted effect of over 25% in size; further: potency means the concentration at half of the fitted maximal effect). Summed up: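 HEK293T cells expressing luciferase-tagged ATAD5 were exposed to compound or DMSO for 15.5 hr at 37C, 5% CO2. Viability was then read as live-cell protease activity by CellTiter-Fluor fluorescence after 30 min at 37C.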

Test [3] in a line: qHTS assay for small molecule disruptors of the mitochondrial membrane potential - cell viability (AID 720634; calls by dose curve; further: nearly all actives have a fitted effect of over 20% in size; further: potency means the concentration at half of the fitted maximal effect). The method, boiled down:
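HepG2 cells seeded overnight at 37 C, then exposed to compound or DMSO for 1 hr at 37 C, 5% CO2. m-MPI dye added, then CellTiter-Glo for 30 min at room temperature; viability read as ATP luminescence.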

Test [4] is described as follows: qHTS assay to test for compound auto fluorescence at 535 nm (green) in HepG2 cells (AID 720675).
A short description of test [5]: qHTS assay to test for compound auto fluorescence at 535 nm (green) in HEK293 cells (AID 720680).
Test [6] is described as follows: qHTS assay to test for compound auto fluorescence at 460 nm (blue) in HEK293 cell free culture (AID 720681). The method, boiled down:
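Blue fluorescence (Ex 405/Em 460 nm, triamterene-equivalent) was read immediately after pin transfer of compound or DMSO into medium (DMEM, 10% FBS) without cells.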

Test [7] is described as follows: qHTS assay to test for compound auto fluorescence at 535 nm (green) in HEK293 cell free culture (AID 720682). The method, boiled down:
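No cells present: wells hold DMEM supplemented with 10% FBS, into which compound or vehicle is pinned. Green emission is then recorded (485 nm excitation, 535 nm emission) and scaled to fluorescein.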

The nature of test [8]: qHTS assay to test for compound auto fluorescence at 590 nm (red) in HEK293 cell free culture (AID 720683). The method, boiled down: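 Red-channel autofluorescence of compounds in culture medium (DMEM, 10% FBS), no cells, measured at 540/590 nm. Rose Bengal sodium is the reference fluorophore for equivalence.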
The nature of test [9]: qHTS assay to test for compound auto fluorescence at 590 nm (red) in HepG2 cell free culture (AID 720684). Summed up: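 Plate contents were MEM with 10% FBS plus test compound or DMSO, no cells. Fluorescence was recorded with 540 nm excitation and 590 nm emission.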
Test [10] in a line: qHTS assay to test for compound auto fluorescence at 460 nm (blue) in HepG2 cell free culture (AID 720685). The method, boiled down: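 Compound (23 nL) or DMSO pinned into cell-free MEM with 10% FBS; blue fluorescence read at 405/460 nm excitation/emission, expressed as auto-fluorescence equivalency to triamterene.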
A short description of test [11]: qHTS assay to identify small molecule antagonists of the androgen receptor (AR) signaling pathway using the MDA cell line - cell viability counter screen (AID 743041; further: nearly all actives have a fitted effect of over 45% in size; further: potency means the concentration at half of the fitted maximal effect). The method, boiled down: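 R1881-driven MDA-kb2 AR-luc cells, 3,000/well, were dosed with library compounds for 16 h; cell health came from CellTiter-Fluor fluorescence in the reporter wells.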
Test [12] is described as follows: qHTS assay to identify small molecule antagonists of the thyroid receptor (TR) signaling pathway (AID 743065). Further: nearly all actives have a fitted effect of over 55% in size. Further: potency means the concentration at half of the fitted maximal effect. The method, boiled down:
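Antagonism measured as loss of luciferase signal in GH3 cells stably carrying a TRE-luciferase reporter, co-treated with compound and T3 (1 nM final) for 23.5 h at 37 C. Viability was read in the same well by CellTiter-Fluor.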

Test [13] can be described thus: qHTS assay to identify small molecule antagonists of the estrogen receptor alpha (ER-alpha) signaling pathway using the BG1 cell line - cell viability counter screen (AID 743081).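 Further: compound given together with 17beta-estradiol as the ER stimulus; series mostly up to about 70 µM; nearly all actives have a fitted effect of over 45% in size.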
Test [14] has as its target Aromatase (Homo sapiens) (UniProt P11511). The test can be described thus: qHTS assay to identify aromatase inhibitors (AID 743083). Further: nearly all actives have a fitted effect of over 55% in size. Further: potency means the concentration at half of the fitted maximal effect.
The nature of test [15]: qHTS assay to identify aromatase inhibitors - cell viability counter screen (AID 743084).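 Further: cells stimulated with testosterone during compound exposure; nearly all actives have a fitted effect of over 55% in size.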 Further: potency means the concentration at half of the fitted maximal effect.
Test [16] concerns the target Aryl hydrocarbon receptor (Homo sapiens) (UniProt P35869). Description: qHTS assay to identify small molecule that activate the aryl hydrocarbon receptor (AhR) signaling pathway (AID 743085).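 Further: HG2L7.5c1 human HepG2 liver cells with stably integrated DRE-driven firefly reporter; series mostly up to about 70 µM; nearly all actives have a fitted effect of over 15% in size.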 The method, boiled down:
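Compounds were tested in HepG2 hepatocellular carcinoma cells harbouring a stably integrated luciferase gene under control of 20 DREs. Increased reporter signal after 24 h treatment at 37C was taken as AhR activation.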

Test [17] can be described thus: qHTS assay to identify small molecule that activate the aryl hydrocarbon receptor (AhR) signaling pathway - cell viability counter screen (AID 743086). Further: nearly all actives have a fitted effect of over 45% in size. Further: potency means the concentration at half of the fitted maximal effect. Summed up: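 Cytotoxicity counter screen: CellTiter-Fluor signal (30 min, 37 C) in 4000 HepG2 cells/well carrying the DRE-luciferase reporter, following 24 h compound exposure at 37 C.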
Test [18] in a line: qHTS assay to identify small molecule phospholipidosis (PLD) inducers (AID 1259344; active means well fitted curve in the direction sought with a large enough effect; an effect the other way counts as inactive or inconclusive). Summed up: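 Fluorescent phospholipid staining (LipidTOX Red) measured by automated microscopy in fixed HepG2 cells after 24 h treatment; nuclei counterstained with Hoechst 33342; amiodarone as reference inducer.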
Test [19] is described as follows: qHTS assay for identifying genotoxic compounds that show differential cytotoxicity against isogenic chicken DT40 cell lines with known DNA damage response pathways - Rad54/Ku70 mutant cell line (AID 743015). Further: nearly all actives have a fitted effect of over 60% in size. Further: potency means the concentration at half of the fitted maximal effect.

Aryl hydrocarbon receptor (Homo sapiens), sequence (P35869 whole entry, looked up): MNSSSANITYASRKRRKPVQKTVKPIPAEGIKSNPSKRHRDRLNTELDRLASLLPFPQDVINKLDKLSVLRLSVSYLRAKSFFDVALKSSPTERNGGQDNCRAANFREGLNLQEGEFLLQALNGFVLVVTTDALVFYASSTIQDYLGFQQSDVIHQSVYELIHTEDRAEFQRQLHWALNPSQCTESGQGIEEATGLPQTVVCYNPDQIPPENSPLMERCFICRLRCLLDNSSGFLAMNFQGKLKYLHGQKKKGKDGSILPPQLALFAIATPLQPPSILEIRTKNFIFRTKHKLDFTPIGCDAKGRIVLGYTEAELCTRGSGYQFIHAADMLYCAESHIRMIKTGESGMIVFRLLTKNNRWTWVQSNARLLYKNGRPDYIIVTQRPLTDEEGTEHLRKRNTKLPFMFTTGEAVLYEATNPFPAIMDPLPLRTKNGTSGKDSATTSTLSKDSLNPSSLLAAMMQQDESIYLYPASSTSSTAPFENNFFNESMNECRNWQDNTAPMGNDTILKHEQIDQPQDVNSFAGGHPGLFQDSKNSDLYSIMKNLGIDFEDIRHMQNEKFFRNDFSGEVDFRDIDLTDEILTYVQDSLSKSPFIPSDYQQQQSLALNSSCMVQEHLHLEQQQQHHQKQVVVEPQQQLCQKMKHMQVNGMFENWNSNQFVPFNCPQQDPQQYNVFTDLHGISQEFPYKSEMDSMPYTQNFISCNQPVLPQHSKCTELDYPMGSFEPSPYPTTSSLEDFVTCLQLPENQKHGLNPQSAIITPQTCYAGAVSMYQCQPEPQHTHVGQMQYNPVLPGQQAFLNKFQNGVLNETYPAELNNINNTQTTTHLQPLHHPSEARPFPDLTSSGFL
Aromatase (Homo sapiens), sequence (P11511 whole entry, looked up): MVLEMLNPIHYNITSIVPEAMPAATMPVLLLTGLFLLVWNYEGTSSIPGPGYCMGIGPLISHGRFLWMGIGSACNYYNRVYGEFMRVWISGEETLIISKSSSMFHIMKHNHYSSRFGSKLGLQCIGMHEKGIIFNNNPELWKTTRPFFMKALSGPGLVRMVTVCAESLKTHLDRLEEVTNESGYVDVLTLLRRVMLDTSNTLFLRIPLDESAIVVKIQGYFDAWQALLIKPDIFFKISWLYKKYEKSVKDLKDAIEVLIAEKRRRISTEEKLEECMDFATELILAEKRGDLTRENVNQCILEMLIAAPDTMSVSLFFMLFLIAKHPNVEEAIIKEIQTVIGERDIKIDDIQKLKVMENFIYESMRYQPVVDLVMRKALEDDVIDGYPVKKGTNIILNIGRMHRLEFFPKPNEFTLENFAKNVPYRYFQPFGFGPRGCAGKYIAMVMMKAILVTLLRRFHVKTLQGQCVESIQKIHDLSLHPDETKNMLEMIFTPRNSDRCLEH

In the case of `CC(=O)O[C@H]1CC[C@H]2[C@@H]3CCC4=CC(=O)CCC4=C3C=C[C@]12C`, the Potency entry in test [1], in test [2], in test [3], in test [4], in test [5] and in [6] was “inactive” each time. Moreover, the Potency result in [7], in test [10], in test [11], in test [12], in test [13] and in test [14] was “inactive” in each case. Moreover, the Potency entry in [15], in test [16], in test [17] and in [18] was “inactive” each time. Besides, the result in test [8] and in test [9] was inactive.
For the compound `O=C(C[C@@H]1NCCC[C@H]1O)Cn1cnc2cc(Br)c(Cl)cc2c1=O`, the Potency entry in test [1], in test [2], in test [3], in test [4], in test [5] and in test [6] was “inactive” in each case. The Potency entry in test [7], in test [10], in test [19], in [11], in test [13] and in [14] was “inactive” in each case. Moreover, the Potency result in test [15], in test [17] and in test [18] was “inactive” in each case. Moreover, the outcome in test [8] and in test [9] was inactive.
Take `[S]=[Sb](=[S])[S][Sb](=[S])=[S]`: the Potency result in test [1], in test [2], in test [3], in test [4], in test [5] and in test [6] was “inactive” in each case. The Potency result in test [7], in [10], in test [19], in [11], in [12] and in test [13] was “inactive” each time. Also, the Potency entry in test [14], in test [15], in test [16], in [17] and in [18] was “inactive” each time. Further, the outcome in test [8] and in test [9] was inactive.
Consider `C=CCC1(C(C)CCC)C(=O)N=C(S)NC1=O` (stereo unspecified), for which the Potency result in test [1], in test [2], in [3], in test [4], in test [5] and in test [6] was “inactive” throughout. Besides, the Potency result in [7], in test [10], in test [19], in [11], in test [12] and in [13] was “inactive” throughout. For the same compound, the Potency entry in test [14], in test [15], in test [16], in [17] and in test [18] was “inactive” throughout. In addition, the outcome in [8] and in test [9] was inactive.
With `CCC/C=C/C=C/C(=O)O[C@H]1/C(=C/C(=O)OC)C[C@H]2C[C@H]([C@@H](C)O)OC(=O)C[C@H](O)C[C@@H]3C[C@H](OC(C)=O)C(C)(C)[C@](O)(C[C@@H]4C/C(=C/C(=O)OC)C[C@H](/C=C/C(C)(C)[C@]1(O)O2)O4)O3`, the results for the Potency in [1], in [19] and in [12] were 4.7 nM (active), 0.0042 µM (active) and 9.44 µM (active), respectively. Also, the Potency entry in test [2], in [3], in test [4], in [5], in test [6] and in test [7] was “inactive” each time. Further, the Potency entry in [10], in [11], in test [13], in [14], in [15] and in test [16] was “inactive” in each case. The Potency result in [17] and in test [18] was “inactive” throughout. The outcome in [8] and in test [9] was inactive.
Turning to `CCC(=O)O[C@@](Cc1ccccc1)(c1ccccc1)[C@@H](C)CN(C)C`, the Potency result in [1], in [2], in test [3], in test [4], in [5] and in test [6] was “inactive” throughout. Also, the Potency entry in test [7], in test [10], in test [19], in test [11], in test [12] and in test [17] was “inactive” throughout. Also, the Potency result in [18] was “inactive”. The call in [8] and in test [9] was inactive.
Consider `Cc1cc(C)cc(C(=O)OC2C[C@H]3CC[C@@H](C2)N3C)c1` (stereo partly specified), for which the Potency result in [1], in test [2], in test [3], in test [4], in [5] and in test [6] was “inactive” throughout. Moreover, the Potency result in test [7], in [10], in test [11], in test [13], in test [14] and in test [15] was “inactive” each time. Further, in [18], the Potency entry was “inactive”. The result in test [8] and in test [9] was inactive. The Potency is 5.31 µM (active) in [19] and 18.8 µM (active) in [12].
For the compound `Oc1cc[c]([Hg][Cl])cc1`, the Potency in [1] is 4.22 µM (active) and 8.41 µM (active); in test [2] it was 11.9 µM (active) and 13.3 µM (active); in test [3], 16.8 µM (active); in test [19], 0.473 µM (active); in [11], 11.9 µM (active) and 13.3 µM (active); in test [12], 422 nM (active) and 531 nM (active). Moreover, the Potency in test [14] is 6.68 µM (active) and 13.3 µM (active); in [15], 6.68 µM (active) and 11.9 µM (active); in [17], 13.3 µM (active). Moreover, the Potency entry in test [4], in [5], in [6], in test [7], in [10] and in test [13] was “inactive” throughout. The Potency result in test [16] and in test [18] was “inactive” throughout. For the same compound, the outcome in test [8] and in test [9] was inactive.
Consider `CN=C1CN(O)C(c2ccccc2)=c2cc(Cl)ccc2=N1`, for which the Potency entry in test [1], in test [2], in test [3], in test [4], in test [5] and in test [6] was “inactive” in each case. Further, the Potency result in test [7], in [10], in [19], in [11], in test [12] and in test [13] was “inactive” throughout. Also, the Potency result in [14], in [15], in [16], in test [17] and in [18] was “inactive” throughout. For the same compound, the outcome in test [8] and in test [9] was inactive.
Regarding `CNC1(c2ccccc2Cl)CCCCC1=O` (stereo unspecified), the Potency entry in test [1], in [2], in [3], in test [4], in [5] and in test [6] was “inactive” in each case. Moreover, the Potency result in [7], in [10], in test [19], in test [11], in [12] and in test [13] was “inactive” each time. Also, the Potency entry in [14], in test [15], in [16], in [17] and in test [18] was “inactive” in each case. The outcome in [8] and in test [9] was inactive.
